FBW7 activator – activators of human E3 ligase FBW7; AlphaScreen FBW7–phospho-cyclin E peptide binding, activator screen; normalized activity (activation), % at 26.1 µM; actives 0.13% (n = 650,000); AID 1259310; in the data active means normalized activity above about 1.9%;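 further: purified mutant Fbw7 with reduced substrate affinity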
GPR151 ag – activators of human GPR151 | actives 1% (n = 650,000) | activation, % at 11.2 µM | AID 1508602 | PathHunter beta-arrestin GPR151 cells, luminescence; in the data active means activation above about 4.9%;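 further: 0% = median of compound wells and 100% = cells with positive control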
Target sequence (Q8TDV0 whole entry, looked up): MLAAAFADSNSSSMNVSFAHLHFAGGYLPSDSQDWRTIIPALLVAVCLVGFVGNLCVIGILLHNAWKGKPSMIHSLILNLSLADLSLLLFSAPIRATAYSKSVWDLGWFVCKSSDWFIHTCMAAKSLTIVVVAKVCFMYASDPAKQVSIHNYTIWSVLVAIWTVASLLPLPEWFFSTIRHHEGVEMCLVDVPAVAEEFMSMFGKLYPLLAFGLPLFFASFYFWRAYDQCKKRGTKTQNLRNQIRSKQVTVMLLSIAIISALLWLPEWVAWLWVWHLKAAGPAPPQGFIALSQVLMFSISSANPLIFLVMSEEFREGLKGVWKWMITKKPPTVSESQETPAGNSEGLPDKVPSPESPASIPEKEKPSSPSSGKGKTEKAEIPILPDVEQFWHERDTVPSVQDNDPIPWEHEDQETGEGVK
TEAD-YAP block – TEAD-YAP interaction inhibition | HEK-TIYL cells, TEAD-Gal4/YAP UAS-luciferase luminescence | inhibition, % at 9.12 µM | actives 1.4% (n = 640,000); in the data active means inhibition above about 32%;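 further: 0% = median of test compound wells and 100% = reference inhibitor wells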
MITF primary – human MITF inhibition, primary screen | AlphaScreen MITF homodimerization, bead proximity signal | actives 0.91% (n = 650,000) | O75030 | inhibition, % at 2.6 µM; in the data active means inhibition above about 50%;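 further: 0% = vehicle wells with protein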
MITF confirm – confirmation of human MITF inhibitors. shares compounds with MITF primary. AlphaScreen MITF homodimerization, biotin/His-MITF beads. inhibition, % at 2.6 µM. actives 16% (n = 4,700). AID 1259372;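 active means inhibition above a cutoff derived from the DMSO control wells, cut at about 28% in these data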;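 further: 0% = MITF dimer wells with DMSO only; inhibitors lower the bead chemiluminescence by keeping MITF from dimerizing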
AS interf DR – optically interferes with AlphaScreen signal in dose response. shares compounds with MITF primary. actives 6% (n = 480). AID 1259373. IC50, µM. AlphaScreen optical interference counterscreen, cell-free; call rule not given here
AlphaScreen intf2 – optically interferes with AlphaScreen signal | AID 1259376 | LysRS AlphaScreen counterscreen, signal interference, triplicate | inhibition, % at 2.6 µM | shares compounds with MITF primary | actives 7.6% (n = 4,700);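 active means inhibition above a cutoff derived from the DMSO control wells, cut at about 30% in these data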
* marks the source's active call; other numbers are inactive results; / = no result given. Compounds with a hit are over-represented: about 3.5% of the library has one in this group of screens.

SMILES | FBW7 activator | GPR151 ag | TEAD-YAP block | MITF primary | MITF confirm | AlphaScreen intf2 | others
CCCN(CCO)Cc1ccc(Cl)cc1Cl | 0 | 1 | 6 | -2 | / | /
COc1ccc(OC)c(CN2CCN(C(=O)c3cccc(Cl)c3)CC2)c1 | 0 | -2 | 0 | 66* | 4 | 12
FC(F)(F)c1ncn(-c2ccc(Nc3nccc(-c4cncc(N5CCOCC5)c4)n3)cc2)n1 | 0 | 0 | -9 | -8 | / | /
CCN(CC)CCCOc1ccc2ccccc2c1 | 0 | 0 | -24 | 66* | -7 | -4
COc1ccc(/C=C/C(=O)C(C)(C)O)cc1 | 0 | 2 | -7 | 58* | -4 | 6
CC(C)Cc1cc(-c2ccc(F)cc2)c(C#N)c(N)n1 | 0 | 2 | 1 | 27 | / | /
COc1ccc(Br)cc1CN1CCN(C(=O)c2ccccc2)CC1 | 0 | 0 | 8 | 43 | / | /
CC1CC(C)CN(CC(=O)Nc2c3c(nc4ccccc24)CCC3)C1 (centres undefined) | 0 | 1 | -11 | 74* | -7 | -6
COc1cc(OC)c(OC)cc1CN1CCN(Cc2cccc(C)c2)CC1 | 0 | 1 | 0 | 83* | -2 | 16
O=C(O)CCCNC(=O)/C=C/c1ccco1 | 0 | 1 | 3 | 62* | 59* | 3 | AS interf DR=>6.5
CCOc1ccccc1CN1CCN(Cc2ccc3c(c2)OCO3)CC1 | 0 | 1 | 2 | 52* | 4 | 0
Cc1nnsc1C(=O)N/N=C/c1cccn1C | 0 | -2 | 9 | 9 | / | /
CCC(=O)NC(=S)NNC(=O)COc1ccc([N+](=O)[O-])cc1 | 0 | 0 | 0 | -1 | / | /
Nc1c(S(=O)(=O)O)cc(S(=O)(=O)O)c2cccc(O)c12 | -1 | 0 | 9 | 46 | / | /
COCCNCCOc1cc(C)ccc1C(C)(C)C | 0 | -1 | 10 | 51* | -14 | -7
Fc1ccccc1CN1CCN(Cc2ccccc2C(F)(F)F)CC1 | 0 | 0 | 9 | 65* | -14 | -2
CCN1C(=O)C(CC(=O)Nc2cccc(C)c2)SC1=Nc1ccc(OC)cc1OC (centres undefined) | 0 | 1 | 30 | 55* | 2 | 1
Nc1nc(Nc2ccccc2)nc2nc[nH]c12 | 0 | 0 | -2 | 60* | 2 | 12
Cc1ccc(C2OC3(C(=O)c4ccccc4C3=O)C(c3ccccc3)C23C(=O)c2ccccc2C3=O)cc1 (centres undefined) | 0 | 0 | 9 | 1 | / | /
CCOc1ccc(S(=O)(=O)N/N=C/c2cc(OC)c(O)c(OC)c2)cc1 | 0 | 0 | -5 | -1 | / | /
C=CCNCCOc1ccc(Br)cc1Cl | 0 | 0 | 1 | 56* | 7 | 3
O=C(O)c1cc(S(=O)(=O)Nc2ccncc2)ccc1O | 0 | 1 | 4 | 66* | 43* | 9 | AS interf DR=>7.1
O=[N+]([O-])c1ccccc1CN1CCN(C2CCCCCC2)CC1 | 0 | 0 | 0 | 75* | 22 | 4
Cc1ccc(-n2c(SCC(=O)NCc3ccccc3)nc3n[nH]c(C)c3c2=N)cc1Cl | 0 | 5 | 19 | 19 | / | /
Cc1cccc(Nc2ncnc3c2c(-c2ccccc2)cn3-c2ccc(F)cc2)c1 | 0 | -1 | 3 | 6 | / | /
SMILES | FBW7 activator | GPR151 ag | TEAD-YAP block | MITF primary | MITF confirm | AlphaScreen intf2 | others
CCN(CCN(C)C)Cc1ccc(F)cc1 | 0 | 0 | -4 | 60* | 28* | -3 | AS interf DR=>6.5
CCOC(=O)C1CCCN(Cc2cccc(Br)c2)C1 (centres undefined) | 1 | 2 | -6 | 53* | 35* | 6 | AS interf DR=>6.5
Cc1ccc(-c2nn3c4ccc(NC(=O)Cn5ccnc5)cc4nc3c3ccccc23)cc1 | 0 | 0 | -5 | 2 | / | /
CC(=O)c1cccc(-c2nc(NCc3ccccc3)c3ncn(C(C)C)c3n2)c1 | 0 | 0 | 10 | -4 | / | /
Cc1ccc(N(CC(O)CN2CCC(C)CC2)S(=O)(=O)c2ccccc2)cc1 (centres undefined) | 0 | 1 | 4 | -1 | / | /
COc1cc(C(=O)N2N=C(C3CC3)CC2(O)C(F)(F)F)cc(OC)c1OC (centres undefined) | 0 | -1 | 10 | -1 | / | /
Cc1cccc(C(=O)N2CCN(c3oc(-c4ccc(Cl)cc4)nc3C#N)CC2)c1 | 0 | 0 | 1 | 75* | 6 | -3
Cc1ccc2cc(-c3ccccn3)[nH]c2c1 | 0 | -7 | -40 | 14 | / | /
Cc1ccc(C(=O)Nc2sccc2C#N)cc1C | 0 | -10 | -15 | -8 | / | /

Screening results from PubChem BioAssay.
